Calls of active or inactive are those of the source. Calls follow the shape of the full dose curve.
Biological target: Thyrotropin-releasing hormone receptor (Homo sapiens) (UniProt P34981)
Test: qHTS assay to identify small molecule agonists of the thyrotropin-releasing hormone receptor (TRHR) signaling pathway (AID 1346891);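 also: HEK293 cells expressing TRHR with calcium dye readout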
Conditions: TRHR-HEK293 calcium fluorescence, agonist mode; series mostly up to 57.6 µM
Description: National Center for Advancing Translational Sciences [NCATS] NIH Chemical Genomics Center [NCGC] U.S. Environmental Protection Agency [EPA] National Institutes of Environmental Health Sciences [NIEHS] National Toxicology Program [NTP] Assay overview: Thyrotropin-releasing hormone (TRH) receptor (TRHR) is a G-protein-coupled receptor which binds the tripeptide thyrotropin releasing hormone. TRHR is found in the brain and, when bound by TRH, acts (through phospholipase C) to increase intracellular inositol trisphosphate. It plays a crucial role in the anterior pituitary where it controls the synthesis and secretion of thyroid stimulating hormone and prolactin. The TRHR-Hek293 assay is a cell-based assay, and it has the potential to screen G protein-coupled receptors. A compound/drug can either activate (agonist) or suppress (antagonist) GPCRs that can be monitored by levels of intracellular calcium. Using this assay, the Tox21 10K compound library was screened to identify potential TRHR agonists.
Assay Protocol Summary: The TRHR-Hek293 cells were dispensed at 1500cells/4uL/well in 1536-well black-clear bottom plates using a Multidrop dispenser. After the assay plates were incubated at a 37 C/5% CO2 incubator for 18 hours, 4 uL of Dye-Loading Solution was added to each well. The plates were incubated at 37 C for 2 hours. For agonist mode, 23 nL of compounds dissolved in DMSO, positive controls or DMSO only was transferred to the assay plate by a pin tool. The fluorescence intensity in the plates was measured using FDSS 7000EX kinetic plate reader for 3 min at 1 sec intervals. Each test compound was measured at 15 concentrations and in triplicates.
% is scaled to controls: 0 for no effect and ±100 for the full control effect.

Sequence of Thyrotropin-releasing hormone receptor (Homo sapiens) (P34981 whole entry, looked up): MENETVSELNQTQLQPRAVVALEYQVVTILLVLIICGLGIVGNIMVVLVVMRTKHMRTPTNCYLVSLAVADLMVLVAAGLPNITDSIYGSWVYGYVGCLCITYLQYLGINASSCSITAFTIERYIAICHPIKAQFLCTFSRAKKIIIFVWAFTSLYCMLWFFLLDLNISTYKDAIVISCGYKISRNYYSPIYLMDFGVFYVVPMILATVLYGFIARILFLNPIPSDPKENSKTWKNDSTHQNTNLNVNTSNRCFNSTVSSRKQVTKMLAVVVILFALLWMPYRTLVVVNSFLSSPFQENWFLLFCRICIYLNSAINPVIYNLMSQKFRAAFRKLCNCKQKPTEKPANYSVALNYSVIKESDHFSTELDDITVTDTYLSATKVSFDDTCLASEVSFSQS

| Compound | outcome | activation |
| --- | --- | --- |
| COC(=O)CCCCCCCC(=O)OC | inactive |  |
| COP(=O)(OC)OC(c1ccc(Cl)cc1)P(=O)(OC)OC (stereo not given) | inactive |  |
| O=C(O)c1ccc(Cl)cc1Cl | inactive |  |
| CC(C)C[C@H](NC(=O)CNC(=O)[C@H](Cc1ccc(O)cc1)NC(=O)[C@H](CO)NC(=O)[C@H](Cc1c[nH]c2ccccc12)NC(=O)[C@H](Cc1cnc[nH]1)NC(=O)[C@@H]1CCC(=O)N1)C(=O)N[C@@H](CCCN=C(N)N)C(=O)N1CCC[C@H]1C(=O)NCC(N)=O (stereo in doubt) | inactive |  |
| CCCCN | inactive |  |
| CCCCNc1ccc(C(=O)OCCN(C)C)cc1 | inactive |  |
| CCCCCCCCCCl | inactive |  |
| O=C1c2cccc3c2[C@H](CCC3)CN1[C@@H]1CN2CCC1CC2 | inactive |  |
| COc1ccc(-c2cc(=O)c3c(O)cc(O[C@@H]4O[C@H](CO[C@@H]5O[C@@H](C)[C@H](O)[C@@H](O)[C@H]5O)[C@@H](O)[C@H](O)[C@H]4O)cc3o2)cc1O | inactive |  |
| Oc1ccccc1-c1nnco1 | inactive |  |
| c1ccc2nccnc2c1 | inactive |  |
| FC(F)(F)c1ccccc1-n1ccnc1 | inactive |  |
| CC(C)C(=O)OCCc1ccccc1 | inactive |  |
| COCCOCCOCCOCCO | inactive |  |
| CC(COC(C)(C)C)OCCCO (stereo not given) | inactive |  |
| CCCCC(CC)COCCO (stereo not given) | inactive |  |
| CN(C)CCOCCO | inactive |  |
| Cc1cc(C(C)(C)C)c(O)c(C)c1CC1=NCCN1 | inactive |  |
| CC(S)C(=O)NCC(=O)O (stereo not given) | inactive |  |
| CC(C)C(=O)OCc1cccc(OC(=O)[C@@H]2N3C(=O)[C@@H](NC(=O)Cc4ccccc4)[C@H]3SC2(C)C)c1 | inactive |  |

| Compound | outcome | activation |
| --- | --- | --- |
| CNC(=O)[C@H]1O[C@@H](n2cnc3c(NCc4cc(Cl)ccc4OCc4cc(C)no4)ncnc32)[C@H](O)[C@@H]1N | inactive |  |
| CCOC(=O)c1ccc(OC(=O)CCCCCN=C(N)N)cc1 | inactive |  |
| CCOC(=O)/C=C/c1ccccc1 | inactive |  |
| CC(C)c1ccc2cc(C(C)C)ccc2c1 | inactive |  |
| C[C@H](CCC(=O)O)[C@H]1CC[C@H]2[C@@H]3C(=O)C[C@@H]4CC(=O)CC[C@]4(C)[C@H]3CC(=O)[C@]12C | inactive |  |
| CC1(C)S[C@@H]2[C@H](N=CN3CCCCCC3)C(=O)N2[C@H]1C(=O)O | inactive |  |
| COc1ccc(OC)c(Cl)c1 | inactive |  |
| CCCCCCCC/C=C\CCCCCCCC(=O)OCCCC |  | 0.159% [at 11.8 µM] (inactive) |
| CCCCCCCCOS(=O)(=O)O | inactive |  |
| COCCOCCOCCOCCOCCO | inactive |  |
| CC(=O)NCc1c(I)c(NC(C)=O)c(I)c(C(=O)O)c1I | inactive |  |
| Cc1ccccc1N=O | inactive |  |
| CCCCNC1CC(C)(C)NC(C)(C)C1 | inactive |  |
| CCCN1C[C@H](CSC)C[C@@H]2c3cccc4[nH]cc(c34)C[C@H]21 | inactive |  |
| CC(C)(C)c1cc(CCC(=O)NN)cc(C(C)(C)C)c1O | inactive |  |
| O=C(Nc1ccc(Cl)c(Cl)c1)C1CC1 | inactive |  |
| N[C@@H](COP(=O)(O)O)C(=O)O |  | -0.175% [at 11.8 µM] (inactive) |
| O=C(O)CCSSCCC(=O)O | inactive |  |
| OCCCCC(O)CO (stereo not given) | inactive |  |
| C[C@@H]1O[C@@H](O[C@@H]2[C@@H](O)[C@H](OCCc3ccc(O)c(O)c3)O[C@H](CO[C@@H]3O[C@H](CO)[C@@H](O)[C@H](O)[C@H]3O)[C@H]2OC(=O)/C=C/c2ccc(O)c(O)c2)[C@H](O)[C@H](O)[C@H]1O | inactive |  |

— PubChem BioAssay (Tox21)
